A selection: hits, their analogues and other compounds. The true share with any hit is near 3.6%.
KKLEB tox: cytotoxicity in KKLEB CF airway cells, primary screen, cytotoxicity control for CF NF-kB inhibitor project, cell-based, uHTS, fluorescence assay plates; activity change (cytotoxicity), % at 5 µM; hit rate 0.36% among 360,000; KKLEB CF airway cells viability, ATPlite luminescence, overnight; active compounds read low; cells stimulated with P. aeruginosa culture filtrate;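 active = corrected activity change at or below -50% at 5 µM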
CF NFkB inh: inhibitors of PAF-induced NF-kB signaling, primary screen, cell-based, GFP fluorescence, uHTS; KKLEB NF-kB-GFP reporter, GFP fluorescence overnight; inhibition, % at 5 µM; hit rate 0.86% among 360,000;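 active = at least 50% inhibition at 5 µM, scaled per plate between neutral and stimulator controls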;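 note: PAF is a Pseudomonas aeruginosa culture filtrate used as stimulus; plate controls were PAF-stimulated DMSO wells for no effect and unstimulated DMSO wells for full effect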
Mdm2 MdmX PPI: inhibitors of human Mdm2-MdmX association, primary screen, cell-based, luminescence, split luciferase, SaOS-2, uHTS; SaOS-2 split-luciferase Mdm2/MdmX complementation; hit rate 3% among 330,000; inhibition, % at 8 µM; Protein Mdm4 (Homo sapiens) + E3 ubiquitin-protein ligase Mdm2 (Homo sapiens), …;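 active = inhibition of at least 50% at 8 µM in the primary screen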
Target sequence (O15151 whole entry, looked up): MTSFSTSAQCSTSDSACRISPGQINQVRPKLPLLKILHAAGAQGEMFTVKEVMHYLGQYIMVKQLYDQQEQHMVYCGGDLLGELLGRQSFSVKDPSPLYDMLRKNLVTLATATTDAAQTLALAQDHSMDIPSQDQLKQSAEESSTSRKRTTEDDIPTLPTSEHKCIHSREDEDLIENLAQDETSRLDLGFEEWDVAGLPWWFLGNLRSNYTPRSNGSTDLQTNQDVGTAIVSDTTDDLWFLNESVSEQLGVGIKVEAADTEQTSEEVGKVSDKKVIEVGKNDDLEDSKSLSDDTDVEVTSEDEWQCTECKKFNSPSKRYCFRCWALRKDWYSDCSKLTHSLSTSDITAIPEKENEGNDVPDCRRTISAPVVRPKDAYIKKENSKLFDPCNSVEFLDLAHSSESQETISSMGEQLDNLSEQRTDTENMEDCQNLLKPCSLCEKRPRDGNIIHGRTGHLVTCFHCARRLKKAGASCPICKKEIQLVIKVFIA
Target sequence (Q00987 whole entry, looked up): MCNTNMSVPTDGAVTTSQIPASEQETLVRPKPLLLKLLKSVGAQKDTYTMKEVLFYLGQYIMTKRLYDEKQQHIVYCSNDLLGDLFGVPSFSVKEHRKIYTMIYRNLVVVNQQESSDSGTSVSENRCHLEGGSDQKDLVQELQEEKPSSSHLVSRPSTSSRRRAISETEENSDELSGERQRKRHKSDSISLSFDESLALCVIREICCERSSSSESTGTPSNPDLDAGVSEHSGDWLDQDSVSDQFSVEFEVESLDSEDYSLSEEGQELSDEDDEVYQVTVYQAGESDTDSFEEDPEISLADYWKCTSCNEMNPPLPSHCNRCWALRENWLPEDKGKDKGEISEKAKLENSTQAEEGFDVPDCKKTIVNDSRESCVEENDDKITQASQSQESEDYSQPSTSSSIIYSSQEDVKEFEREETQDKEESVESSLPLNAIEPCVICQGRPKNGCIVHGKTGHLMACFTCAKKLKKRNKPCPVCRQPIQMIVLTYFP
LGR2 inh: inhibitors of bursicon-induced LGR2 CRE-luciferase signal, primary screen, cell-based, HEK293, CRE-luciferase reporter, bursicon stimulation. AID 720647, 2013. inhibition, % at 9.99 µM. hit rate 0.35% among 380,000. Drosophila bursicon receptor LGR2 (rickets). bursicon-stimulated, 4 h;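 active = drop in luminescence signal, shown as inhibition above about 50% in the replicate tests, limit read from the data, passing the limit was not always enough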;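 note: agonist challenge used bursicon conditioned medium at about half maximal strength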
HSP90 refold inh: HSP90 inhibitors, primary screen, cell lysate, luminescence. Rabbit reticulocyte lysate, luciferase refolding luminescence, 3 h. AID 1789, 2009. Heat shock protein HSP 90 (rabbit reticulocyte lysate; luciferase refolding). hit rate 0.91% among 290,000. inhibition, % at 5.6 µM;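 active = inhibition above the screen-wide mean plus 3 SD, computed separately per campaign, cut at about 16% in these data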;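 note: 0% = DMSO wells and 100% = 60 µM geldanamycin wells; inhibitors lower the luminescence because luciferase stays unfolded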
Peg3 promoter: Peg3 promoter-driven luciferase inhibitors, primary screen, cell-based, HeLa, luciferase luminescence. inhibition, % at 20 µM. AID 588405, 2011. hit rate 1.7% among 360,000. HeLa PEG-Prom luciferase reporter, overnight;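 active = inhibition of at least 50% at 20 µM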
Mdm2-MdmX conf: Mdm2-MdmX complex disruptors, retested hits, confirmation, luminescence, single concentration; inhibition, % at 8 µM; Mdm2-MdmX binding, luminescent assay; AID 489028, 2010; shares compounds with Mdm2 MdmX PPI; hit rate 55% among 10,000
Full FLuc ctr: full-length luciferase signal inhibition, confirmation, counter-screen for Mdm2/MdmX interaction inhibitor project, cell-based, single concentration, SaOS-2. hit rate 77% among 6,200. shares compounds with Mdm2 MdmX PPI. inhibition, % at 8 µM. SaOS-2 full-length luciferase counterscreen, luminescence. AID 504607, 2011;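 active = mean inhibition at 8 µM reaching about 37%, which flags the compound as non-specific, limit read from the data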;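 note: p53-null SaOS-2 cells with luciferase driven by a doxycycline-inducible promoter; compound on cells about two nights before reading with doxycycline added after day one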
CF NFkB inh conf: inhibitors of PAF-induced NF-kB signaling, retest, confirmation, cell-based, GFP fluorescence, single concentration | shares compounds with CF NFkB inh | KKLEB CF airway cells, overnight | inhibition, % at 5 µM | hit rate 64% among 1,300;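 note: stimulus PAF is a Pseudomonas aeruginosa filtrate and not platelet activating factor; plate controls were DMSO wells with stimulus for no effect and unstimulated DMSO wells for full effect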
The depositor's hits bear a star; ? = inconclusive; . = no result given; ! = not active in a repeat. Cut-off read from the data, not from the text of the source, unless noted: active = inhibition above about 40%; inactive = the rest.

SMILES	KKLEB tox	CF NFkB inh	Mdm2 MdmX PPI	LGR2 inh	HSP90 refold inh	Peg3 promoter	Mdm2-MdmX conf	Full FLuc ctr	CF NFkB inh conf
Oc1ccc(Cl)cc1Cc1cc(Cl)ccc1O	30	77*	87*	.	3	42	60*	48*	90*
CN1CCN(c2ncnc3scc(-c4ccccc4Cl)c23)CC1	-26	71*	70*	10	-5	3	79*	29	74*
CN(C)c1ccc(/C=N/NC(=O)c2nnn(-c3nonc3N)c2CN2CCCCCC2)cc1	8	-4	1	10	.	7	.	.	.
C=C1CCC[C@]2(C)C[C@H]3OC(=O)C(CN(Cc4ccc(OC)c(OC)c4)CC(C)O)[C@H]3CC12 (stereo partly specified)	-6	56*	68*	8	7	-35	48*	40*	47*
C[C@H]1CN([C@@H](C)CO)C(=O)c2cccc(NC(=O)C3CC3)c2O[C@@H]1CN(C)Cc1ccc(C(=O)O)cc1	.	.	.	13	.	.	.	.	.
CC(C)N(C(=O)[C@H]1C[C@H](CC(=O)NCc2cccc(C(F)(F)F)c2)C(=O)N2CCc3c([nH]c4ccc(Cl)cc34)[C@]12C)C(C)C	-41	60*	95*	12	.	59*	40*	81*	39
CC(=O)C1CCC2C3CCC4=CC(=O)CCC4(C)C3C(O)CC12C (stereo unspecified)	-2	4	.	1	.	2	.	.	.
COc1ccc(O)c(/C=N/Nc2nc(C)cc(-c3ccccc3)n2)c1	4	-42	29	47	.	-4	.	.	.
CCN1CCN(Cc2ccc(NC(=O)c3ccc(C)c(NC(=O)c4cccc5[nH]ccc45)c3)cc2C(F)(F)F)CC1	-15	54*!	55*	16	.	42	25	.	49*
O=C(Cc1cccnc1)N1CC(=O)N2[C@H](CO)[C@@H](c3ccc(C#CC4CC4)cc3)[C@H]2C1	.	.	.	4	.	.	.	.	.
O=C(N/N=C\c1ccc(-c2ccccc2[N+](=O)[O-])o1)C1COc2ccccc2O1 (stereo unspecified)	-16	7	11	17	11	-6	.	.	.
O=C(CCS(=O)(=O)c1ccc(Cl)cc1)Nc1nc(-c2cccnc2)cs1	7	31	70*	-5	-1	32	32	72*	.
C/C(=N\NC(=O)c1nnn(-c2nonc2N)c1CSc1ccccc1)c1ccco1	4	-40	24	-13	4	28	.	.	.
C[C@H]1CN([C@@H](C)CO)C(=O)Cc2cc(NS(C)(=O)=O)ccc2O[C@@H]1CN(C)Cc1ccc(C(=O)O)cc1	.	.	.	8	.	.	.	.	.
COCCn1c(SCC(=O)Nc2cccc(NC(C)=O)c2)nc2c([nH]c3ccccc32)c1=O	1	-22	19	12	-3	12	.	.	.
Cc1ccnc(NC(=O)CSc2cc(=O)n(C)c3ccccc23)c1	-26	88*	83*	.	-1	70*	76*	127*	52*
COc1ccc2cc3c(N)nn(C(=O)c4ccccc4[N+](=O)[O-])c3nc2c1	-28	71*	93*	.	-3	4	87*	51*	93*
C/C=C/c1ccc([C@H]2[C@H](CO)N3C(=O)CN(C(=O)Nc4ccc(F)cc4)C[C@@H]23)cc1	.	.	.	-2	.	.	.	.	.
Cc1noc2ncnc(Sc3ccccc3Cl)c12	-5	53*	70*	28	5	115*	-4	.	-69
COc1ccc(-c2cncnc2-c2ccc(OC)cc2O)cc1	-9	62*	62*	10	-5	8	62*	27	83*
CCNC(=O)[C@@H]1[C@@H](CO)[C@@H]2Cn3c(ccc(-c4cccnc4)c3=O)[C@H]1N2Cc1ccccc1	.	.	.	7	.	.	.	.	.
COc1ccc2c(c1)OC/C(=C/c1cccs1)C2=O	-7	-10	-148	9	-3	-196	.	.	.
C=CC[C@@H](CC(=O)N(CCO)Cc1ccccc1)C(=O)NC[C@H](OC(=O)[C@@H](CC=C)Cc1ccc(F)cc1)c1ccccc1	-4	73*	85*	3	.	71*	71*	49*	92*
O=C(C[C@H]1CC[C@H](NC(=O)Nc2cccc(F)c2)[C@H](CO)O1)NCC1CCCCC1	.	.	.	2	.	.	.	.	.
Cc1cccc(C(=O)N[C@H](C(=O)Nc2nc3ccccc3[nH]2)C(C)C)c1	-30	66*	73*	34	-3	17	68*	100*	83*
SMILES	KKLEB tox	CF NFkB inh	Mdm2 MdmX PPI	LGR2 inh	HSP90 refold inh	Peg3 promoter	Mdm2-MdmX conf	Full FLuc ctr	CF NFkB inh conf
CCS(=O)(=O)c1ncc(Cl)c(C(=O)Nc2ccccc2OC)n1	-36	85*	96*	12	-4	104*	100*	45*	96*
C[C@@H]1CCCCO[C@@H](CN(C)C(=O)Nc2ccc3c(c2)OCO3)[C@@H](C)CN([C@H](C)CO)C(=O)c2cc(NS(=O)(=O)c3ccccc3)ccc2O1	.	.	.	9	.	.	.	.	.
Cc1c(N=C2N=C(NC(=O)Nc3ccc(Cl)cc3)c3ccccc32)c(=O)n(-c2ccccc2)n1C	-41	51*	58*	18	-3	19	25	.	18
c1nc(NCc2ccc3c(c2)OCO3)c2cc(-c3ccoc3)ccc2n1	-30	82*	81*	?	.	2	75*	51*	92*
CCCCC(=O)/C=C/n1c(=S)oc2ccccc21	-36	90*	100*	-64	0	101*	33	.	-143
C=CCNC(=O)c1ccc(N(Cc2ccc(Cl)cc2)S(C)(=O)=O)cc1	0	18	19	3	1	9	.	.	.
COCC(=O)N1[C@H](CO)[C@@H](c2ccccc2)C12CN(C(=O)c1ccccc1)C2	.	.	.	13	.	.	.	.	.
CN1CCN2c3ncccc3Cc3ccccc3C2C1 (stereo unspecified)	-1	1	21	-9	.	-1	.	.	.
COc1ccc(C2=Nn3c(nnc3-c3ccccc3OC)SC2)cc1OC1CCOC1 (stereo unspecified)	-3	58*	71*	0	.	6	73*	95*	81*

Source: PubChem
